Source: PubChem
TIM10 inh: inhibits growth of TIM10 yeast strain; AID 463195; inhibition, % at 10 µM; S. cerevisiae TIM10 strain growth, BacTiter-Glo luminescence, 24 h; hit rate 1.4% among 330,000;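 active = inhibition of 40% or more at the single tested concentration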;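 note: wild-type TIM10 isogenic control strain grown at permissive 25 °C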
V-ATPase pH: yeast V-ATPase proton transport regulation by pHLuorin. S. cerevisiae, pHLuorin cytosolic pH fluorescence. response, % at 10 µM. hit rate 0.37% among 350,000; in the data active = response mostly above about 7.3%, no sharp cut-off; inactive = mostly below about 5.4%; note: actives read high
PfHsp90 set2: growth inhibition of yeast expressing Plasmodium Hsp90; S. cerevisiae expressing PfHsp90, BacTiter-Glo ATP, 48 h; yeast lacking PDR1 and PDR3 efflux regulators; inhibition, % at 9.4 µM; hit rate 0.32% among 310,000; AID 504621;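 active = every replicate shows inhibition above about 80%, whatever the replicate mean, limit read from the data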;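 note: 0% = DMSO neutral controls and 100% = 20 µM radicicol positive controls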
tim10-1 inh: growth inhibitors of tim10-1 mutant yeast | S. cerevisiae tim10-1 ts strain growth, BacTiter-Glo, 24 h | inhibition, % at 20 µM | hit rate 2.2% among 330,000 | AID 463190;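 active = inhibition of at least 40%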;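 note: mutant grown at 25 °C; 0% = DMSO wells with yeast and 100% = wells holding no yeast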
tim23-1 inh: inhibits growth of tim23-1 mutant yeast. S. cerevisiae tim23-1 growth, BacTiter-Glo luminescence, 24 h. inhibition, % at 20 µM. hit rate 1.3% among 330,000. AID 463212;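 active = growth inhibition of the mutant yeast at or above 50%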;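 note: temperature-sensitive mutant grown at 25 °C; plate controls were DMSO-treated mutant yeast for no effect and medium wells lacking yeast for full effect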
tim10-1 confirm: confirmation of tim10-1 mutant yeast growth inhibitors | shares compounds with tim10-1 inh | S. cerevisiae tim10-1 ts strain growth, BacTiter-Glo, 24 h | inhibition, % at 20 µM | hit rate 56% among 7,400;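 active = inhibition of yeast growth at or above a set limit in either of two repeat tests at 20 µM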;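 note: tim10-1 mutant grown at permissive 25 °C to find synthetic lethal compounds; 0% = DMSO yeast wells and 100% = medium wells without yeast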
An asterisk follows results filed as active; . = no result shown. Sampled rows, rich in hits. Any-hit rate of the full collection: about 3.7%.

SMILES	TIM10 inh	V-ATPase pH	PfHsp90 set2	tim10-1 inh	tim23-1 inh	tim10-1 confirm
O=C(c1ccc2nc(-c3ccco3)c(-c3ccco3)nc2c1)N1CCN(c2ccccc2)CC1	19	1	-45	42*	15	33*
CC(/C=N/NC(=O)c1c(Br)cnn1C)=C\c1ccccc1	0	-3	-25	1	35	.
CCOc1cc(-c2c(C#N)c(N)nc3c2CCCC3C)ccc1O (stereo unspecified)	37	1	-28	46*	49	35*
CCC/C=C/c1ccc(CN2C(C)C(=O)N(Cc3cn(CCC4OCCO4)nn3)CCS2(=O)=O)cc1 (stereo unspecified)	.	-2	.	.	.	.
CCc1ccc(CNC(=O)c2cc3c(C)nc4ccccc4c3o2)cc1	-4	-3	4	43*	43	17
COc1ccc(N(CC(=O)Nc2ccc(Cl)cc2)S(=O)(=O)c2c(C)n[nH]c2C)cc1	-1	1	18	20	13	.
O=C(c1ccoc1)N1CCN(c2cc(-c3cccc(F)c3)nc3cc(-c4cccc(Cl)c4)nn23)CC1	.	0	.	.	.	.
O=C(Cc1cccs1)N1CCN=C1SCc1ccccc1Cl	6	1	.	40*	22	34*
CN(Cc1ccccc1)C(=O)COC(=O)C1CCN(S(=O)(=O)c2ccc(Cl)c(C(F)(F)F)c2)CC1	16	3	.	12	12	.
CCC/C(=N\NC(=O)Cc1csc(N2CCOCC2)n1)c1ccccc1	-11	2	15	17	19	.
Oc1ccccc1C=NNc1nc2ccccc2s1	.	-1	.	.	.	.
CC1(C)N=C(SCC(=O)Nc2ccc(Cl)cc2)C(c2ccccc2)=N1	20	0	.	34	11	.
COc1ccc(/C=C/c2cc(O)cc(OC3OC(CO)C(O)C(O)C3O)c2)cc1 (stereo unspecified)	.	3	-3	.	.	.
COc1ccc(Cl)cc1CC=NNC(=O)c1ccncc1	.	1	-26	.	.	.
S=C(NC1CCCCC1)N(CCc1nc2ccccc2[nH]1)C1CCCC1	37	2	-7	50*	32	29
COc1ccccc1N(C)S(=O)(=O)c1ccc(C(=O)OCC(=O)Nc2ccc(C(N)=O)cc2)cc1	6	0	.	8	13	.
N#Cc1c(N2CCCCC2)nc(N)c2c(N)nc3c(c12)CC(c1ccccc1)O3 (stereo unspecified)	32	0	9	41*	16	10
COC(=O)c1c(NC(NC(=O)C(C)C)C(Cl)(Cl)Cl)sc2c1CCC2 (stereo unspecified)	24	1	-31	44*	25	24
Cc1cc2ncn(C(=O)c3c(-c4ccccc4)noc3C)c2cc1C	34	0	-15	41*	41	24
N#CCOC(=O)[C@H](Cc1c[nH]c2ccccc12)NS(=O)(=O)c1ccc(Cl)cc1	15	0	-6	17	13	.
CCOC(=O)c1c(NC(=O)/C=C/c2ccc(C)o2)sc(C)c1C	13	-3	-15	46*	14	24
CC(C)OC(=O)CSc1nnc(-c2cnccn2)n1-c1ccc(Cl)cc1	11	3	.	41*	25	21
COc1cccc(/C=C/C(=O)c2ccc3c(c2)OCCO3)c1OC	7	-2	-6	35	38	.
COc1ccc(CCN(C)C(=O)CSc2nc3ccccc3c(=O)n2CC2CCCO2)cc1OC (stereo unspecified)	.	5	-2	.	.	.
Cc1cc(C)c2nc(N3CCCN(C(=O)c4ccco4)CC3)c(C#N)cc2c1	23	0	17	47*	37	32*
SMILES	TIM10 inh	V-ATPase pH	PfHsp90 set2	tim10-1 inh	tim23-1 inh	tim10-1 confirm
COC(=O)C1=C(C)N(c2cccc(Cl)c2)C(=O)C1	6	-4	13	52*	34	34*
CC1CCCN(S(=O)(=O)c2ccc(C(=O)Nc3nnc(-c4ccccn4)o3)cc2)C1 (stereo unspecified)	9	1	-18	21	5	.
O=[N+]([O-])c1ccc(NC(=S)N2CCc3ccccc3C2)cc1	35	-1	-16	41*	44	29
CCOC(=O)c1sc(NC(=O)c2cc(-c3ccccc3C)nc3ccccc23)c(C#N)c1C	2	-1	-23	30	13	.
O=C1N(c2ccccc2C(F)(F)F)O[C@]1(c1ccccc1)C1CCCC1	3	2	-47	-55	11	.
O=C(NCc1ccccc1)c1ccc(-c2ccccc2F)o1	24	0	-38	42*	47	36*
COc1cccc(-c2nnc3sc(-c4ccc(C)cc4)nn23)c1	2	.	.	-1	27	.
CCCSc1nnc(CSc2nc3ccccc3s2)n1-c1ccccc1	22	-3	-1	44*	29	33*
Cc1cc(=O)oc2c(C)c(OC(C)C(=O)NCc3ccccn3)ccc12 (stereo unspecified)	15	4	-13	-5	12	.
C=C1/C(=C\C=C2/CCC[C@]3(C)[C@@H]([C@H](C)CCCC(C)(C)O)CC[C@@H]23)C[C@@H](O)C[C@@H]1O	6	.	.	48*	49	29
Cc1ccccc1CC1(CO)CCCN(C(=O)c2cc(Cl)ccc2F)C1 (stereo unspecified)	-5	-3	-42	42*	30	32*
Cn1c(NC2CCCCC2)cc(=O)n(C)c1=O	-11	-2	-8	4	2	.
O=C(CSCc1cccc(F)c1)N1CCN(c2ccccc2)CC1	11	-4	-4	43*	23	15
Cc1sc2nc(CN3CCOCC3)[nH]c(=S)c2c1C	24	-1	2	18	15	.
COC(=O)C1=C(C)NC(=O)/C1=C\c1ccc2c(c1)OCO2	26	-3	18	42*	31	26
O=C(Nc1ccccc1)c1cccc(N2C(=O)C3C4CC(C(Br)C4Br)C3C2=O)c1 (stereo unspecified)	8	-1	-7	10	8	.
CCOc1ccc(NC2=C(OC)C(=O)c3ccccc3C2=O)cc1	8	-2	4	44*	29	9
S=c1[nH]nc(-c2ccco2)n1/N=C/c1ccc(Cl)cc1Cl	38	-1	-24	38	37	.
Nc1ncnc2c1ncn2[C@@H]1O[C@H](COS(=O)(=O)O)[C@@H](O)[C@H]1O	3	3	-17	0	0	.
Cc1ccc(S(=O)(=O)Nc2ccc(Nc3ccccc3)cc2)cc1	16	4	17	43*	42	24
CN(C)c1ccc(CN(C(=O)c2cc3ccccc3oc2=O)C2CCS(=O)(=O)C2)cc1 (stereo unspecified)	-7	6	15	-3	5	.
O=C(NCC(c1cccs1)N1CCOCC1)c1ccc([N+](=O)[O-])cc1 (stereo unspecified)	4	4	12	18	6	.
CN(C(=S)Nc1ccc(Oc2ccccc2)cc1)C1CCCCC1	27	-2	-2	40*	21	19
